Screening data as filed in PubChem.
Lassa entry inh = Lassa virus entry inhibition | Lassa virus pseudotype entry inhibition, cell reporter | Potency, µM (doses to about 37.9 µM), for the others: at the highest dose activity change, negative = inhibition, hits mostly inhibitors | 300,000 compounds, 1.2% hits | AID 540256; calls by dose curve; tested in HEK293 cells; note: potency is the fitted concentration of half-maximal effect; % is set by controls: 0 for no effect and ±100 for the full control effect; nearly all actives have a fitted effect of over 50% in size
CHX counter = counter-screen hit for Shiga toxin inhibitors, cycloheximide; max response, %; 300,000 compounds, 12% hits; cell reporter, cycloheximide protein synthesis inhibition counterscreen; in the data active = max response mostly above about 13%, no sharp cut-off; inactive = mostly below about 14%; note: read at 38.3 µM for the half of the compounds with a filed dose; 0% is about no effect
Shiga inhibitor = Shiga toxin inhibition. inhibition, % at 38.7 µM. AID 2315. Vero cells, Shiga toxin protein synthesis inhibition reporter. 290,000 compounds, 9.2% hits; in the data active = inhibition mostly above about 28%, no sharp cut-off; inactive = mostly below about 43%; note: 0% is about no effect
MARV entry inh = Marburg virus entry inhibition | 300,000 compounds, 1.8% hits | Marburg virus pseudotyped entry inhibition, cell reporter | AID 540276 | Potency, µM (highest dose often 37.8 µM), for inactives: at the highest dose activity change, negative = inhibition, usual class: inhibitors; calls by dose curve; tested in HEK293 cells; note: potency is the fitted concentration of half-maximal effect; % is set by controls: 0 for no effect and ±100 for the full control effect
Pf growth 96h = P. falciparum growth inhibition at 96 hour, primary screen for plastid delayed-death inhibitors. P. falciparum luciferase reporter growth, 96 h. Potency, µM (top dose mostly 28.7 µM), for inactives: at the highest dose activity change, negative = inhibition, usual class: inhibitors. 320,000 compounds, 6.9% hits. AID 504834; note: potency is the fitted concentration of half-maximal effect; % is set by controls: 0 for no effect and ±100 for the full control effect
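Two-generation exposure (96 h) targets delayed-death phenotype. Reporter parasites carrying integrated firefly luciferase, in red cells at 2% hematocrit and 0.05% parasitemia final, kept at 37 C, 5% CO2; luminescence loss indicates inhibition.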
Pf growth 48h = inhibits P. falciparum growth in the first generation, 48 h; P. falciparum luciferase growth in erythrocytes, 48 h; 310,000 compounds, 5.9% hits; Potency, µM (doses to about 28.7 µM), for inactives: top-dose activity change, negative = inhibition, usual class: inhibitors; note: potency is the fitted concentration of half-maximal effect; % is set by controls: 0 for no effect and ±100 for the full control effect
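Erythrocytes infected with P. falciparum carrying an integrated firefly luciferase reporter (2% hematocrit, 0.1% parasitemia final) were exposed to compounds in RPMI 1640 with 0.5% Albumax at 37 C, 5% CO2. Growth inhibition was scored as reduced luminescence.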
* marks the source's active call; other numbers are inactive results; ? = inconclusive; · = not tested or not shown; + = active, no number; [ ] = remark or other dose. Only some compounds are listed: those with a hit (about 19% of all), similar ones and a draw of the others. Unless noted, calls come from the whole dose curve; as a rule, active = well fitted inhibition curve with a large enough effect; inconclusive = small, poorly fitted or top-dose-only effect, or another doubt; inactive = no such curve, though single readings can be large or run the other way.

SMILES | Lassa entry inh | CHX counter | Shiga inhibitor | MARV entry inh | Pf growth 96h | Pf growth 48h
O=C(NN=Cc1ccc(F)c(F)c1)c1ccc(NS(=O)(=O)c2cccs2)cc1 | 5.3%[46.1 µM] | · | · | 16.9% | · | ·
COc1cc(NC(=O)c2oc3ccccc3c2C)ccc1NC(=O)c1ccco1 | · | 29.3* | 63.3* | -10.4%[46.1 µM] | 15.4% | 9.8%
CCSc1nnc([C@@H](N)Cc2c[nH]c3ccccc23)o1 | -1.4% | 13.1 | 13.2 | 7.0% | -10.2% | -6.0%
O=C(CSc1nnc(CNC(=O)c2ccccc2)o1)NCc1ccccc1 | 16.3% | -2.8 | -12.7 | 14.7% | ? | -6.1%
CS(=O)(=O)N(CC(=O)Nc1cccc(F)c1)c1cccc([N+](=O)[O-])c1 | -5.6% | 2.6 | -5.0 | -5.1% | 17.0% | 33.9%
O=C(CN(C(=O)Cn1nnc(-c2ccccc2F)n1)c1cnc2ccccc2c1)NCC1CCCO1 (stereo unspecified) | -14.6% | -1.9 | -6.2 | -14.7%[46.1 µM] | ? | 9.28µM*
CCNC(=S)N/N=C/c1cc(C)n(-c2ccc(Cl)cc2)c1C | ? | 21.2* | 65.5 | ? | ? | 15.8%
CCOC(=O)N1CCN(C(=O)c2noc(C(C)C)c2[N+](=O)[O-])CC1 | 0.6% | -2.0 | -12.2 | 10.2% | ? | ?
CC(/C=N/NC(=O)CSc1ccccn1)=C\c1ccc(C(C)C)cc1 | ? | 107.7* | + | ? | ? | -12.2%
CCN1CCCC(NC(=O)c2cc([N+](=O)[O-])ccc2OC)C1 (stereo unspecified) | 2.5% | -3.3 | 12.9 | -3.3% | 28.6% | 1.6%
Cn1c(=O)c(-c2ccccc2)cc2ccccc21 | 12.0%[46.1 µM] | · | · | 0.6%[46.1 µM] | · | ·
COc1ccc(-c2coc3c2c(C)cc2oc(=O)c(C)c(C)c23)cc1 | 5.0%[46.1 µM] | · | · | -9.7%[46.1 µM] | · | ·
CCCn1c(C(C)NC(C)=O)nc2ccccc21 (stereo unspecified) | · | -2.6 | -14.2 | · | 4.1% | 5.7%
COC(=O)[C@H](CC(C)C)NC(=O)N1CCCCC1 | -7.1%[46.1 µM] | -0.7 | 5.5 | -15.5%[46.1 µM] | 19.6% | 13.8%
COCCn1nnnc1C(c1cc2cccc(C)c2[nH]c1=O)N1CCN(c2ccccc2F)CC1 (stereo unspecified) | -16.6% | -4.9 | -4.8 | 0.9% | 1.0% | ?
CN1C2=C(C#N)C(c3ccccc3)(C(F)(F)F)NC(=O)N2c2ccccc21 (stereo unspecified) | 1.0% | 0.5 | -16.0 | -4.7% | 7.38µM* | ·
O=S(=O)(NCc1cccnc1)c1ccc(Br)c2ccccc12 | 4.0% | -8.6 | -6.7 | -1.5%[46.1 µM] | 0.0% | 6.5%
CC(C)c1ccc(-c2nnc(N)s2)cc1 | -31.5% | 65.9* | 53.5* | ? | 44.0% | 156.6%
CCc1ccc(C2C(C#N)=C(N)SC(N)=C2C#N)cc1 | 5.8% | 9.6 | -9.4 | 0.8% | -9.0% | 5.86µM*
Cc1cc(C)nc(-n2nc(C)cc2NC(=O)CN2CCCC2)n1 | · | 10.5 | -8.4 | · | ? | ?
O=C(Nc1ccc2c(c1)nc1n2CCOC1)c1ccco1 | 13.8% | 32.5* | 72.6* | 7.0% | 71.9%[5.75 µM] | 143.7%
Cn1c(/C=C/c2ccc(Cl)cc2)nc2ccccc2c1=O | -23.5% | 24.5* | 46.2* | 4.9% | ? | 78.8%
CCCCNC(=O)Cn1nc(Cc2ccncc2)c2ccccc2c1=O | · | -2.1 | -10.0 | · | 9.28µM* | 36.4%
Cc1cc(NC(=O)c2ccccc2)ncc1NC(=O)c1ccco1 | -29.5% | 18.0* | 87.4* | -16.5% | · | 33.3%
CCOC(=O)N1CCN(C(=O)CSCc2ccccc2C)CC1 | -13.2% | 36.7* | 59.9* | ? | 5.2% | 12.9%
NC(=O)c1c(NC(=O)c2cc3ccccc3o2)sc2c1CCC2 | ? | 35.9* | 72.0* | ? | -11.8% | 4.5%
CCOc1ccc(OC(=O)c2ccc3c(=O)n4c(nc3c2)CCC4)cc1 | ? | · | · | ? | 7.4% | -2.4%
CCC(C)Sc1cc(C)c(C#N)c2nc3ccccc3n12 (stereo unspecified) | ? | -2.9 | -1.0 | -1.9% | 2.94µM* | 8.28µM*
O=C(CCNS(=O)(=O)c1ccccc1)N1CCN(C(c2ccccc2)c2ccccc2)CC1 | · | -3.2 | -5.6 | · | 5.86µM* | ?
Cc1nc2ccccn2c1C(=O)N/N=C/c1cc(C)n(-c2ccc(Cl)cc2)c1C | -5.8% | 11.7 | 12.9 | -56.8% | ? | ?
